Sampled rows, rich in hits. Any-hit rate of the full collection: about 0.9%.
TAR Tat displ: HIV-1 TAR-Tat binding disruption; HIV-1 TAR RNA, Tat peptide displacement FRET; active compounds read high; z-score (no concentration beside the values); 100,000 tested, 0.6% active; active = z-score of 3 or more in at least 2 runs
CDC25B-CDK2 inh: human CDC25B-CDK2/CyclinA binding inhibition; P30305+P24941; HTRF CDC25B-CDK2/CyclinA binding, anti-His/anti-Flag; active compounds read high; z-score (no concentration beside the values); 94,000 tested, 0.72% active; AID 1259370; in the data active = z-score above about 3.2
Numbers stand for hits; ! = not active in a repeat.

What do the screens show for `O=C1CCOc2c(F)cc(F)cc21`?
CDC25B-CDK2 inh: inactive

How did CCc1nnc2c(Nc3cc(OC)cc(OC)c3)nc3ccccc3n12 do in these assays?
TAR Tat displ: inactive

What do the screens show for `C/C(=C\c1ccccc1)c1nnc2[nH]c(=O)n(C)c(=O)c2n1`?
TAR Tat displ: 19; CDC25B-CDK2 inh: inactive

How did Cc1ccc(S(=O)(=O)NCCc2csc(-c3ccc(F)cc3)n2)s1 do in these assays?
TAR Tat displ: inactive

How did O=C(CC1CCCC1)NCCS(=O)(=O)N1CCc2ccccc2C1 do in these assays?
TAR Tat displ: inactive

What do the screens show for `CCCNC(=O)c1cc([N+](=O)[O-])cc2c1-c1ccc([N+](=O)[O-])cc1C2=O`?
CDC25B-CDK2 inh: 16

What do the screens show for `CCc1cc(C=N)c([S-])s1.CCc1cc(C=N)c([S-])s1.[Zn+2]`?
CDC25B-CDK2 inh: 19

Results for C=CCNC(=O)Nc1ccc2snnc2c1 ?
TAR Tat displ: inactive; CDC25B-CDK2 inh: 10.3

How did Cc1nc2nc(-c3ccccc3)cc(=O)n2[nH]1 do in these assays?
TAR Tat displ: inactive; CDC25B-CDK2 inh: inactive

How did O=S1(=O)N=C(c2ccc3c(c2)OCO3)Nc2ccc(S(=O)(=O)N3CCCCC3)cc21 do in these assays?
TAR Tat displ: inactive

How did Cc1nc(-c2ccccc2)sc1C(=O)Nc1sc2c(c1C#N)CCC2 do in these assays?
TAR Tat displ: 16.7; CDC25B-CDK2 inh: inactive

Results for CCN(CC)C(=O)Nc1ccc2snnc2c1 ?
TAR Tat displ: inactive; CDC25B-CDK2 inh: 9.12

Results for NC(=O)c1nc(-c2ccccc2Cl)nc2c1[nH]c(=O)n2-c1cccc(Cl)c1 ?
TAR Tat displ: inactive

Results for O=C(CN1C(=O)c2ccc([N+](=O)[O-])cc2C1=O)Nc1ccc2ccccc2c1 ?
CDC25B-CDK2 inh: 6.7

Results for CSc1ccc(CCNC(=O)CSc2ccsc2[N+](=O)[O-])cc1 ?
TAR Tat displ: inactive; CDC25B-CDK2 inh: inactive

What do the screens show for `CCCCN1CC(c2nc3ccccc3n2CCCOc2ccccc2)CC1=O` (stereo not given)?
TAR Tat displ: inactive; CDC25B-CDK2 inh: inactive

What do the screens show for `CCOC(=O)C1CCN(c2cc(NCCOC)c3c4c(onc24)-c2ccccc2C3=O)CC1`?
TAR Tat displ: inactive; CDC25B-CDK2 inh: inactive

Results for Cc1ccc(NC(=O)Nc2ccc3snnc3c2)cc1 ?
CDC25B-CDK2 inh: inactive

What do the screens show for `COc1ccc(OC)c(NS(=O)(=O)c2cc(-c3onc(C)c3C)ccc2OC)c1`?
TAR Tat displ: inactive

What do the screens show for `O=C(Nc1ccc2c(c1)OCCO2)N1CCC(CN2CCCC2)CC1`?
TAR Tat displ: inactive

Results for CCN(Cc1cc(=O)n2c(C)csc2n1)c1ccccc1 ?
TAR Tat displ: 5.1

Results for Cc1[nH]c2ccccc2c1SCC(=O)NNC(=O)Nc1cccc(Cl)c1 ?
CDC25B-CDK2 inh: 14

How did O=C(CSc1nc(-c2cccs2)nc2cc(=O)[nH]n12)Nc1ccccc1 do in these assays?
TAR Tat displ: inactive

What do the screens show for `COc1ccccc1C1Nc2cccc3cccc(c23)N1`?
TAR Tat displ: inactive; CDC25B-CDK2 inh: inactive

Results for O=C(Cc1ccccc1)NCc1nc(-c2ccc3c(c2)nnn3C2CCCC2)no1 ?
TAR Tat displ: inactive

What do the screens show for `Cc1nc2c3cccnc3nn2c(C)c1CCC(=O)NC(C)CCc1ccco1` (stereo not given)?
TAR Tat displ: inactive; CDC25B-CDK2 inh: inactive

Results for Cc1ccc(S(=O)(=O)Nc2ccc(O)c3ncccc23)cc1 ?
TAR Tat displ: inactive; CDC25B-CDK2 inh: 15

What do the screens show for `CCNC(=O)C1=C(C)C(=O)OC12CCN(S(=O)(=O)CC)CC2`?
TAR Tat displ: inactive

What do the screens show for `Cc1cc(C)c(S(=O)(=O)Nc2ccc[nH]c2=O)c(C)c1`?
TAR Tat displ: inactive; CDC25B-CDK2 inh: 9.4

What do the screens show for `CCOC(=O)c1cccc(NC(=O)CCN2C(=O)c3cccc([N+](=O)[O-])c3C2=O)c1`?
CDC25B-CDK2 inh: inactive

How did COc1ccc(CCN[C@H]2CS(=O)(=O)C[C@@H]2S(=O)(=O)c2ccc(F)cc2)cc1 do in these assays?
TAR Tat displ: inactive; CDC25B-CDK2 inh: inactive

Results for CN(C)CCNc1cc(N2CCCCC2)c2noc3c2c1C(=O)c1ccccc1-3 ?
TAR Tat displ: 17; CDC25B-CDK2 inh: 6.2

What do the screens show for `CC(Nc1c(-c2ccccc2)c(=O)c1=O)c1ccccc1` (stereo not given)?
TAR Tat displ: inactive

How did CCc1cc2c(=S)[nH]cnc2s1 do in these assays?
CDC25B-CDK2 inh: inactive

How did Cc1ccc(C(=O)OCCSc2ccc(C#N)cc2[N+](=O)[O-])cc1 do in these assays?
CDC25B-CDK2 inh: inactive

Results for Cc1ccc(CSc2nc3c(c(=O)[nH]2)C(c2cc(C)ccc2C)CC(=O)N3)cc1 (stereo not given) ?
TAR Tat displ: inactive; CDC25B-CDK2 inh: inactive

Results for CCc1ccc(-c2cn3c(n2)sc2cc(C(=O)O)ccc23)cc1 ?
TAR Tat displ: inactive; CDC25B-CDK2 inh: inactive

What do the screens show for `COC(=O)c1cc(S(=O)(=O)N(C)Cc2cnn(-c3ccccc3)c2)c[nH]1`?
TAR Tat displ: inactive

How did C=CCN1/C(=C/c2cccc[n+]2C)Sc2ccccc21 do in these assays?
TAR Tat displ: 6.74; CDC25B-CDK2 inh: inactive

Results for Cc1ccc(CNC(=O)NCc2c(-n3cccc3)sc3c2CCCC3)cc1 ?
TAR Tat displ: 13; CDC25B-CDK2 inh: inactive

Results for COCCNc1cc(N2CCN(C3CCCCC3)CC2)c2noc3c2c1C(=O)c1ccccc1-3 ?
TAR Tat displ: 8.1; CDC25B-CDK2 inh: inactive

How did CCN(CC)CCNc1cc(N2CCCC2)c2noc3c2c1C(=O)c1ccccc1-3 do in these assays?
TAR Tat displ: inactive; CDC25B-CDK2 inh: inactive

How did COCCCN1CC(O)=C(c2nc3ccccc3s2)C1=N do in these assays?
TAR Tat displ: inactive; CDC25B-CDK2 inh: inactive

Results for O=c1oc2c(O)c(O)cc3c(=O)oc4c(O)c(O)cc1c4c23 ?
TAR Tat displ: 31!

Results for CNc1nc2[nH]c(=O)cc(O)c2s1 ?
TAR Tat displ: inactive; CDC25B-CDK2 inh: inactive

What do the screens show for `Cc1cc(Cc2ccc(C(F)(F)F)cc2)c(=O)[nH]n1`?
CDC25B-CDK2 inh: inactive

Results for COc1ccc(CNc2cc(C)nc3c(-c4ccc(OC)c(OC)c4)c(C)nn23)cc1 ?
TAR Tat displ: inactive; CDC25B-CDK2 inh: inactive

Results for C=CCOc1cccc(-c2nc3c(c(=O)[nH]2)Cc2ccccc2O3)c1 ?
TAR Tat displ: inactive; CDC25B-CDK2 inh: inactive

What do the screens show for `CC(=O)Nc1ccc(-n2nncc2-c2ccco2)cc1`?
TAR Tat displ: inactive

Results for C(=C\c1nc2ccccc2n1CCOc1ccccc1)/c1ccco1 ?
TAR Tat displ: inactive; CDC25B-CDK2 inh: inactive

What do the screens show for `CCOC(=O)C1CCN(c2cc(NCC(=O)O)c3c4c(onc24)-c2ccccc2C3=O)CC1`?
TAR Tat displ: inactive; CDC25B-CDK2 inh: 5.9

Results for COCCn1c(C)cc(C(=O)C(=O)Nc2nnc(-c3ccco3)s2)c1C ?
TAR Tat displ: 30.8; CDC25B-CDK2 inh: inactive
